High-throughput results as filed in PubChem.
Sfp PPTase inh: inhibitors of Bacillus subtilis Sfp phosphopantetheinyl transferase. Q9F4F7. Biochemical Sfp PPTase activity, qHTS. Potency, µM, without a hit: largest response in the series, negative = inhibition, most hits filed as inhibitors. 310,000 compounds, 3.5% hits. AID 1490;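 further: the enzyme is Sfp with the accession as filed and its product quenches rhodamine fluorescence; 0% = enzyme reaction without inhibitor and -100% = no enzyme wells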
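Fluorescence-quenching assay: 15 nM Sfp-PPTase preincubated 15 min at room temperature with compound, then 5 uM rhodamine-CoA and 12.5 uM BHQ-2-labelled YbbR peptide added. Fluorescence (ex 525/em 598 nm) read at start and after 30 min; difference gives rate.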
HP1b chromo inh: inhibitors of HP1-beta chromodomain binding to methylated histone tails; AlphaScreen HP1-beta / biotin-H3K9me3 peptide binding; Potency, µM (highest dose often 114 µM), for the others: at the top dose activity change, negative = inhibition, usual class: inhibitors; 390,000 compounds, 0.56% hits; further: nearly all actives have a fitted effect of over 70% in size
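Compound inhibition of the preformed complex between 50 nM HP1-beta and 50 nM biotinylated H3K9me3 peptide was read by AlphaScreen. Buffer was PBS pH 7.4 with 0.01% Tween-20. Incubations ran 30 min at room temperature, with 10 ug/mL donor/acceptor beads.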
G9a inh: G9a (human) methyltransferase inhibition; Q96KQ7; G9a H3K9 monomethylation, AlphaScreen, 2 h; Potency, µM (top dose mostly 102 µM), inactives show top-dose activity, negative = inhibition, actives largely listed as inhibitors; 350,000 compounds, 8.8% hits; further: on the % scale 0 is the no-effect control and ±100 the full control effect; nearly all actives have a fitted effect of over 75% in size
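G9a (20 nM) was preincubated 15 min with compound, then reacted 2 h at room temperature with 500 nM biotin-H3K9 peptide and 20 µM SAM. Monomethyl-H3K9 detected by AlphaScreen using anti-H3K9me1 antibody.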
JMJD2A Tudor inh: JMJD2A Tudor domain (human) inhibition. O75164. AlphaScreen JMJD2A-Tudor / H3K4me3 peptide binding. AID 504339. Potency, µM (highest dose often 114 µM), without a hit: at the top dose activity change, negative = inhibition, usual class: inhibitors. 390,000 compounds, 4.4% hits; further: on the % scale 0 is the no-effect control and ±100 the full control effect; nearly all actives have a fitted effect of over 50% in size
Target sequence (O75164 whole entry, looked up, the tested form may be a part): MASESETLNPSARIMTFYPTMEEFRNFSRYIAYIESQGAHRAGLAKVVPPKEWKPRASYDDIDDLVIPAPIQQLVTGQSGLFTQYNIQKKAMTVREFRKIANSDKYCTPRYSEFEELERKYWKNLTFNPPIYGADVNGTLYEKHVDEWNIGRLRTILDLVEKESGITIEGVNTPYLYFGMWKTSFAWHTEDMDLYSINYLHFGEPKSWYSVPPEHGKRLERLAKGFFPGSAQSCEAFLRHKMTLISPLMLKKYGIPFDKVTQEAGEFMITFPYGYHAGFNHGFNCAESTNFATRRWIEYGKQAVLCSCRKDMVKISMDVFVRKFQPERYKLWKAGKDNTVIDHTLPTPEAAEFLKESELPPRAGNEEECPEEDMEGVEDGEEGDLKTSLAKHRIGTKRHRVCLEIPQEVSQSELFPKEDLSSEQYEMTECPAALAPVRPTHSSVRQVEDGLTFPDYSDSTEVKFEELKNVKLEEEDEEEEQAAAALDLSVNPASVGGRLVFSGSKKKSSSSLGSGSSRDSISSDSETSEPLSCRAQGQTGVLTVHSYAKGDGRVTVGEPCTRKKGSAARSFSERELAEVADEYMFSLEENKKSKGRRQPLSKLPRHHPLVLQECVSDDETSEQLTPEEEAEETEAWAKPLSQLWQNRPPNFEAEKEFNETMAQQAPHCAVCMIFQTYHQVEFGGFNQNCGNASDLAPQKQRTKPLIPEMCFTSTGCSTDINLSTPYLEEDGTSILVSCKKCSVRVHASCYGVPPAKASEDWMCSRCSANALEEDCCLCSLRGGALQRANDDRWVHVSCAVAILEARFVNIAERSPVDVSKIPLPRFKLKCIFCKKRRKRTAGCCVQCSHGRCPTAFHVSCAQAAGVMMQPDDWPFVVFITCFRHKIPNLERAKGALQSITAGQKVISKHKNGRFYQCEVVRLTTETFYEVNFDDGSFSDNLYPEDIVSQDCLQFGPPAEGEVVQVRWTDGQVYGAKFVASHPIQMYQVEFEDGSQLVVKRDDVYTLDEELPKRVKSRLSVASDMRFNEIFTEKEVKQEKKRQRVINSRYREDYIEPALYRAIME
BAZ2B block: blocks human BAZ2B; AID 504333; AlphaScreen BAZ2B-H3K14Ac peptide displacement; Potency, µM (highest dose often 114 µM), inactives show at the highest dose activity change, negative = inhibition, most hits filed as inhibitors; 360,000 compounds, 4.4% hits; further: on the % scale 0 is the no-effect control and ±100 the full control effect; nearly all actives have a fitted effect of over 60% in size
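In this displacement format the biotinylated H3(5-23) peptide acetylated at Lys14 serves as ligand at 50 nM, with BAZ2B at 50 nM in PBS pH 7.4 containing 0.01% Tween-20. Donor and acceptor beads are 10 ug/mL final.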
An asterisk follows results filed as active; [ ] = another dose, or the depositor's remark. The list is not random: actives were taken first. Their share in the collection is about 12%. The call rests on the fitted dose curve; in most records, active means well fitted curve in the direction sought with a large enough effect; inconclusive means small, poorly fitted or top-dose-only effect, or another doubt; inactive means no such curve, though single readings can be large; an effect the other way counts as inactive or inconclusive. Potency means the concentration at half of the fitted maximal effect.

Screening CCOC(=O)C1=C(O)C(=O)N(c2ccc(S(N)(=O)=O)cc2)C1c1cccc([N+](=O)[O-])c1 (configuration not stated) returned Sfp PPTase inh -10%, HP1b chromo inh 20%, G9a inh inconclusive, JMJD2A Tudor inh -21% and BAZ2B block -22%.
`O=C(c1ccc(Sc2ccccc2)c([N+](=O)[O-])c1)N1CCOCC1` gave Sfp PPTase inh 1%, HP1b chromo inh -6%, G9a inh -7%, JMJD2A Tudor inh -32% and BAZ2B block -26%.
For Nc1ccc2nc(CCc3ccccc3)[nH]c2c1 the results were Sfp PPTase inh inconclusive, HP1b chromo inh -6%, G9a inh 7.9µM*, JMJD2A Tudor inh inconclusive and BAZ2B block inconclusive.
Screening Cc1ccccc1Nc1nc(CSc2nnc(-c3ccoc3C)n2C)cs1 returned Sfp PPTase inh 20µM*, HP1b chromo inh 3%, G9a inh 40µM*, JMJD2A Tudor inh -34% and BAZ2B block inconclusive.
`COc1ccc(N2CC(NC(=O)COc3ccccc3F)CC2=O)cc1OC` (configuration not stated) gave HP1b chromo inh -11%, G9a inh 7%[59 µM], JMJD2A Tudor inh -14% and BAZ2B block -2%.
`CCN1C(=O)/C(=c2\sc3nc(=O)c(Cc4ccccc4)nn3c2=O)c2ccccc21` gave Sfp PPTase inh 25µM*, HP1b chromo inh -31%, G9a inh 25µM*, JMJD2A Tudor inh inconclusive and BAZ2B block inconclusive.
Screening CN(CC1CCOCC1)C(=O)CC1C(=O)NCCN1Cc1ccc(Cl)c(F)c1 (configuration not stated) returned Sfp PPTase inh 13%, HP1b chromo inh 25%, G9a inh 50µM*, JMJD2A Tudor inh -16% and BAZ2B block -2%.
CCCN1CCN(CCCNC(=O)Cn2c(-c3cccs3)cc3cc(Cl)ccc32)CC1 was read as HP1b chromo inh 43%, G9a inh inconclusive, JMJD2A Tudor inh -31% and BAZ2B block -26%.
Screening CCC(C)(C)NC(=O)CN(C(=O)C(=O)Nc1ccc2c(c1)OCCO2)N1CCOCC1 returned Sfp PPTase inh 8%, HP1b chromo inh 18%, G9a inh 10%, JMJD2A Tudor inh -3% and BAZ2B block -9%.
For COc1ccc(NS(=O)(=O)c2ccc3c(c2)N(C(C)=O)CC(C)S3)c(OC)c1 (configuration not stated) the results were Sfp PPTase inh -2%, HP1b chromo inh 23%, G9a inh 9%[0.501 µM], JMJD2A Tudor inh -13% and BAZ2B block -22%.
For CC(=O)Nc1ccc(SCC(=O)NNC(=O)CN(C)S(=O)(=O)c2ccc(C)cc2)cc1 the results were HP1b chromo inh 94%, G9a inh 45µM*, JMJD2A Tudor inh -4% and BAZ2B block 0%.
Screening Cc1ccc(C(=O)NCC(C)NC(=O)c2ccc(C)c(C)c2)cc1C (configuration not stated) returned HP1b chromo inh 13% and JMJD2A Tudor inh -11%.
Cc1ccc(NCc2nnc(SCC(=O)N(Cc3ccccc3)C(C)(C)C)o2)c(C)c1 was read as Sfp PPTase inh 1%, HP1b chromo inh -13%, G9a inh -2%[12.7 µM], JMJD2A Tudor inh inconclusive and BAZ2B block inconclusive.
Screening COc1cc(C2Oc3cc(C4Oc5cc(O)cc(O)c5C(=O)C4O)ccc3OC2CO)ccc1O (configuration not stated) returned Sfp PPTase inh -2%, HP1b chromo inh 19%, G9a inh 50µM*, JMJD2A Tudor inh -14% and BAZ2B block -31%.
O=[N+]([O-])c1ccc(OCc2n[nH]c(=S)n2-c2ccccc2)cc1 was read as Sfp PPTase inh -7%, HP1b chromo inh 5%, G9a inh 3.5µM*, JMJD2A Tudor inh 45µM* and BAZ2B block -25%.
CN(C)c1ccc(-c2nccc(NCCN3CCOCC3)n2)cc1 was read as Sfp PPTase inh -7%.
`CCN1CCN(c2ccc(S(=O)(=O)N3CCCCC3)cc2NC(=O)/C=C/c2cc(OC)ccc2OC)CC1` gave Sfp PPTase inh -18%, HP1b chromo inh 3%, G9a inh inconclusive, JMJD2A Tudor inh -24% and BAZ2B block inconclusive.
For COc1cccc(Oc2cc(NN3CCCCC3)c([N+](=O)[O-])cc2[N+](=O)[O-])c1OC the results were Sfp PPTase inh 2%, HP1b chromo inh -27%, G9a inh 40µM*, JMJD2A Tudor inh inconclusive and BAZ2B block 8.9µM*.
For CCCN(CCC)S(=O)(=O)c1ccc(C(=O)NCc2n[nH]c(=S)n2-c2ccc(Cl)c(Cl)c2)cc1 the results were Sfp PPTase inh 10%, HP1b chromo inh 24%, G9a inh 18µM*, JMJD2A Tudor inh inconclusive and BAZ2B block inconclusive.
Screening Cc1ccc(N2C(=O)[C@@H]3[C@H](C2=O)C2c4ccccc4C=CN2[C@@H]3C(=O)c2ccco2)cc1 (some centres not stated) returned Sfp PPTase inh -23%, HP1b chromo inh inconclusive, G9a inh 3.2µM*, JMJD2A Tudor inh inconclusive and BAZ2B block inconclusive.
C/C=C(\C)C(=O)NCCN1C2=NC[C@H](C)N2C[C@@H]1Cc1ccc(OC)cc1 was read as Sfp PPTase inh 9%, HP1b chromo inh 38%, JMJD2A Tudor inh -14% and BAZ2B block -6%.
`O=C(CN1C(=O)S/C(=C/c2ccccn2)C1=O)N1CCOCC1` gave Sfp PPTase inh 12%, HP1b chromo inh 13%, G9a inh 2%, JMJD2A Tudor inh -6% and BAZ2B block -24%.
For CC(C)(C)c1cc(C(c2cccnc2)N2CCN(CCO)CC2)cc(C(C)(C)C)c1O (configuration not stated) the results were Sfp PPTase inh 20µM*, HP1b chromo inh inconclusive, G9a inh 10µM*, JMJD2A Tudor inh 32µM* and BAZ2B block 50µM*.
Screening CCN1CCN(c2ccc(S(=O)(=O)N3CCOCC3)cc2NC(=O)/C=C/c2cccc(OC)c2OC)CC1 returned HP1b chromo inh 9%, G9a inh 28µM*, JMJD2A Tudor inh -12% and BAZ2B block -12%.
`COC(=O)c1ccc(CSc2nc3ccncc3n2Cc2ccc(F)cc2)cc1` gave HP1b chromo inh 41%, G9a inh -31%[59 µM], JMJD2A Tudor inh 4% and BAZ2B block -2%.
Cc1cc(C)cc(-n2ccn(CC(=O)NCCc3ccccc3)c(=O)c2=O)c1 was read as Sfp PPTase inh -4%, HP1b chromo inh 30%, G9a inh 27%[59 µM], JMJD2A Tudor inh 2% and BAZ2B block -2%.
For CCc1nnc(SCC(=O)Nc2ccc(C(C)=O)cc2)nc1CC the results were Sfp PPTase inh -2%, HP1b chromo inh -1%, G9a inh -6%[12.7 µM], JMJD2A Tudor inh -16% and BAZ2B block 56µM*.
`O=S(=O)(c1ccc2c(c1)OCCO2)N1CCN(S(=O)(=O)c2cccc3cccnc23)CC1` gave JMJD2A Tudor inh -13%.
`O=[N+]([O-])c1ccc(N2CCN(C(=S)c3cccc([N+](=O)[O-])c3)CC2)cc1` gave Sfp PPTase inh 5.6µM*, HP1b chromo inh 11µM*, G9a inh 2µM*, JMJD2A Tudor inh inconclusive and BAZ2B block 56µM*.
